Screening results deposited in PubChem BioAssay by National Center for Advancing Translational Sciences (NCATS).
Sfp inh = qHTS Assay for Inhibitors of Bacillus subtilis Sfp phosphopantetheinyl transferase (PPTase). 4'-phosphopantetheinyl transferase ffp (Bacillus subtilis), Q9F4F7. 3.5% of 310,000 active. AID 1490, 2009. Biochemical Sfp PPTase activity, qHTS. Potency, µM, for inactives: largest response in the series, negative = inhibition, usual class: inhibitors;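 further: the enzyme is Sfp with the accession as filed and its product quenches rhodamine fluorescence; 0% = enzyme reaction without inhibitor and -100% = no enzyme wells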
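Step 1, compound plus 15 nM Sfp-PPTase, 15 min, room temperature. Step 2, add rhodamine-CoA (5 uM) and BHQ-2-YbbR (12.5 uM). Step 3, read 525/598 nm fluorescence at 0 and 30 min.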
ALDH1A1 block = qHTS Assay for Inhibitors of Aldehyde Dehydrogenase 1 (ALDH1A1); Potency, µM (doses to about 75.3 µM), for the others: at the highest dose activity, negative = inhibition, hits mostly inhibitors; 7.3% of 220,000 active; Purified ALDH1A1, NADH fluorescence, propionaldehyde substrate; Aldehyde dehydrogenase 1A1 (Homo sapiens), P00352; active means well fitted inhibition curve with a large enough effect, not every such curve was filed as active; inconclusive means small, poorly fitted or top-dose-only effect, or another doubt; inactive means no such curve, though single readings can be large or run the other way;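 further: plate controls were no enzyme wells and a reference inhibitor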
PLK1 PBD block = qHTS for Inhibitors of PLK1-PDB (polo-like kinase 1 - polo-box domain): Primary Screen; Serine/threonine-protein kinase PLK1 (Homo sapiens), P53350; Plk1 PBD binding of FITC phosphopeptide, fluorescence polarization; Potency, µM, inactives show max response, negative = inhibition, actives largely listed as inhibitors; 2.8% of 360,000 active; further: series mostly up to about 57 µM; nearly all actives have a fitted effect of over 65% in size
VP16 counter = VP16 counterscreen qHTS for inhibitors of ROR gamma transcriptional activity. Drosophila S2 Gal4-VP16 UAS-luciferase, luminescence, 20 h. Potency, µM (top dose mostly 53.6 µM), for the others: at the top dose activity, negative = inhibition, actives largely listed as inhibitors. 3.5% of 310,000 active. AID 2546, 2010;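 further: Gal4-VP16 expression switched on by copper sulfate through the metallothionein promoter; nearly all actives have a fitted effect of over 50% in size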
RORg inh = qHTS for inhibitors of ROR gamma transcriptional activity; Nuclear receptor ROR-gamma (Mus musculus), P51450; Drosophila S2 Gal4-RORgamma UAS-luciferase reporter, 20 h; Potency, µM (highest dose often 53.6 µM), for inactives: at the top dose activity change, negative = inhibition, usual class: inhibitors; 5.4% of 310,000 active; further: nearly all actives have a fitted effect of over 60% in size
Target sequence (P51450 whole entry, looked up, the tested form may be a part): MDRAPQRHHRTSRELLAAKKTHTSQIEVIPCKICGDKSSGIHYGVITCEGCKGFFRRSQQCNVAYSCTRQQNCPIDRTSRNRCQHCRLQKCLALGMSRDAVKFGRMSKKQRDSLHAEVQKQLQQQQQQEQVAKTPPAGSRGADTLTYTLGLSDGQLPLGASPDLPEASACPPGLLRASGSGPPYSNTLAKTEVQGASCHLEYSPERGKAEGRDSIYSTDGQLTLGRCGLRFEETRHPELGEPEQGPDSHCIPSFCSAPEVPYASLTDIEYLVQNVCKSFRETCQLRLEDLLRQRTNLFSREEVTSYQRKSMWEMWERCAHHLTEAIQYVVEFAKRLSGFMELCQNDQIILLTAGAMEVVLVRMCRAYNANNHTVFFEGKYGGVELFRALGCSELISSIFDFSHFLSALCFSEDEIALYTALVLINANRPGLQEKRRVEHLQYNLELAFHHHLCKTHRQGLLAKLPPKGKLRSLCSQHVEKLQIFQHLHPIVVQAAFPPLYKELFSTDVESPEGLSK
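Schneider cells (Drosophila), stable Gal4 DBD–ROR gamma + UAS-luc; 1 hr cmpd preincubation; Cu2+ induction 700 uM final; 20 hr ambient; luminescence.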
* hit, by the source's call; ? = inconclusive; / = no result given; ! = not active in a repeat; [ ] = dose if it differs, or a comment. In the library only some 12% were active in any assay of this set; here they are far more common. Unless noted, the call rests on the fitted dose curve; in most records, active means well fitted curve in the direction sought with a large enough effect; inconclusive means small, poorly fitted or top-dose-only effect, or another doubt; inactive means no such curve, though single readings can be large; an effect the other way counts as inactive or inconclusive. Unless noted, on the % scale 0 is the no-effect control and ±100 the full control effect; potency means the concentration at half of the fitted maximal effect.

SMILES	Sfp inh	ALDH1A1 block	PLK1 PBD block	VP16 counter	RORg inh
CC(C)CC1C(=O)N(Cc2cn(Cc3ccco3)nn2)CCS(=O)(=O)N1Cc1ccc(-c2ccccc2)cc1 (stereo not drawn)	/	/	4%	/	/
C=CCNc1ncnc2c1ncn2[C@H]1CN(Cc2cccc3ccccc23)C[C@@H](CO)O1	/	/	-4%	/	/
CC1=C(\C=C/C(C)=C/C=C\C(C)=C\C(=O)O)C(C)(C)CCC1	9%	35µM*!	/	-7%	?
O=C1C=C(c2cccc(Br)c2)C[C@@H](c2ccc3c(c2)OCO3)C1	/	/	5%	/	/
CCOC(=O)/C=C/C(=O)Nc1ccc(S(=O)(=O)N(C)c2ccccc2)cc1	14%	25µM*	-15%	-29%	?
CC1Cc2ccccc2N1C(=O)COc1ccc2c(c1)OCO2 (stereo not drawn)	13%	-13%	-14%	29%	29%
CCOC(=O)c1c(NC(=O)CSc2n[nH]c(-c3ccco3)n2)sc(C)c1C	-10%	-13%	-6%	10%	25%
CCCCn1nnnc1C(c1cc2ccccc2o1)N1CCN(c2ccncc2)CC1 (stereo not drawn)	/	/	-10%	/	/
Cc1cccn2cc(-c3ccc(Cl)cc3)nc12	-4%	?	-5%	?	5.6µM*
CCc1nn(C(C)C(=O)NCCc2ccccc2)c(=O)c2cc3occc3n12 (stereo not drawn)	5%	/	-16%	7%	28%
O=C(Cc1cccc(NC(=O)C2CCCN(C(=O)C3CCC3)C2)c1)Nc1cccc(C(=O)N2CCCC2)c1 (stereo not drawn)	/	/	-3%	/	/
COc1ccc(C(CC(=O)N2CCCC2)c2c(O)cc(OC)cc2OC)cc1 (stereo not drawn)	15%	/	-10%	1%	-7%
Cn1cnnc1SCC(=O)Nc1ccc2nc(SCc3ccccc3F)sc2c1	-11%	13µM*	-6%	-6%	2%
CCOc1ccc(-c2nnn(CCC#N)n2)cc1OC	12%	6%	19µM*	-18%	3%
Cc1cccc(C)c1NC(=O)CN(CC(=O)O)CC(=O)O	45µM*	/	/	-4%	10%
Cc1noc(NC(=O)c2ccccc2)c1C#N	13%	10µM*	-11%	-7%	-29%
COc1ccc(-c2cc(C(=O)OCc3ccccn3)c3ccccc3n2)cc1	-45%	/	-16%	-8%	-9%
C=CCn1c(-c2ccc(OC)cc2)nc2ccccc21	18%	?	-6%	0%	?
COc1ccccc1/C=C/C=N/N1CCN(Cc2ccc(Cl)cc2)CC1	-22%	18µM*	5%	-3%	-4%
Cc1ccc(C(=O)N2c3ccccc3Sc3ccccc32)cc1	/	/	-8%	/	/
CC(SCC(=O)Nc1ccc(S(=O)(=O)N2CCCCC2)cc1)C(=O)O (stereo not drawn)	5%	28µM*	-3%	-3%	2%[10 µM]
CC(C)c1c(C(=O)N/N=C/c2cccs2)nnn1-c1nonc1N	13%	/	-3%	-88%	?
CC(C(=O)O)c1ccc(N2Cc3ccccc3C2=O)cc1 (stereo not drawn)	21%	-5%	-5%	4µM*	1.8µM*
Nc1ccc(C(=O)N/N=C\c2cc(N=Nc3cccc4ccccc34)ccc2O)cc1	-7%	-2%	-6%	5.6µM*	1.6µM*
COc1ccc(S(=O)(=O)N(C(=O)C(C)C)c2ccc3oc(=O)sc3c2)cc1	?	?	-23%	1%	-1%
SMILES	Sfp inh	ALDH1A1 block	PLK1 PBD block	VP16 counter	RORg inh
CC1=CC(=O)C=C(C)C1=NOC(=O)c1cccc([N+](=O)[O-])c1	-22%	-6%	9.5µM*	?	11µM*
Cc1csc(NC(=O)/C=C/c2ccc(C)o2)n1	?	?	-10%	-17%	4.5µM*
O=C(O)c1ccc2c(c1)ncn2C1CCCCCC1	89µM*	/	-28%	3%	9%
Cc1ccc(-c2nc(NC(=O)CSc3ncn[nH]3)ns2)cc1	22%	/	7.5µM*	30%	5%
CCC(=O)NC(=S)Nc1ccc(NC(=O)COc2ccc(Cl)cc2Cl)cc1	12%	4%	-19%	?	11µM*
C=C1C(=O)[C@]23C[C@H]1CCC2[C@@]1(C)C(C[C@@H]3O)[C@](C)(C(=O)OC)CC[C@@H]1OC(C)=O (stereo partly drawn)	/	/	11µM*	/	/
CCCS(=O)(=O)NC(=O)C1(C)CCCN(C(=O)c2ccc(F)cc2Cl)C1 (stereo not drawn)	/	/	-1%	/	/
O=C(/C(=N\Nc1ccc(Br)cc1)Sc1nnnn1-c1ccccc1)c1ccccc1	5%	1.6µM*	-23%	?	?
Cc1ccc(F)c(C2C3C=CCC(C)C3C(=O)N2Cc2ccccc2)c1 (stereo not drawn)	-14%	/	/	?	10%
CN(C)C(=O)c1cn(CCC#N)nc1-c1ccc2ccccc2c1	12%	/	-14%	4%	-1%
Cc1ccc(NC(=O)COC(=O)CNC(=O)c2ccc(Br)cc2)c(C)c1	5%	?	-10%	6%	-8%
CCOC(=O)C1CCN(C(=O)c2ccc(SC)cc2OC)CC1	15%	-5%	30µM*	18%	-7%
CCCn1c(N)c(C(=O)CSc2nnc(C3CC3)n2Cc2ccccc2)c(=O)n(C)c1=O	/	/	2%	/	/
Nc1cc(N)nc(CS)n1	14%	/	-3%	-3%	-6%
O=[N+]([O-])c1cc(Cl)cc(/C=N/NC(=S)Nc2ccc(S(=O)(=O)N3CCOCC3)cc2)c1O	?	/	17µM*	1%	-28%
Cc1ccc(C(=O)Nc2nc(=O)n(C)s2)cc1	8%	1%	3%	11µM*	8.9µM*
Cn1nnc(NC(=S)NC(=O)c2cccc3c(Br)cccc23)n1	?	/	?	2.8µM*	0.89µM*
Cc1ccc(S(=O)(=O)NCc2ccc(C(=O)N3CCN(Cc4ccccc4)CC3)cc2)cc1	2%	11µM*	-8%	4%	26%
CC(C)C[C@H](NC(=O)c1ccc(NCc2cnc[nH]2)cc1-c1cccc2ccccc12)C(=O)O	12%	/	/	0%	5%
